Laboratory results: the supplement of paper PMC12669032
Unmarked numbers belong to inactive results.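 How the source made its calls: active = AUC reduced over 20% with Padj below 0.05 in at least 2 of 3 replicates; inactive = otherwise.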

Experiments:
Assay in all cases: growth AUC relative to DMSO control (median of replicates) (fraction); higher = more growth (less inhibition), active = hit call of the paper
Conditions in all cases: 20 µM; 24 h
[1] = test system: Akkermansia muciniphila
In short: (§1)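 Gut bacterial monocultures in mGAM were treated with 20 µM compound (1% DMSO) and grown anaerobically at 37 °C in round-bottom 96-well plates from OD600 0.05. OD600 was read hourly for 24 h, with the minimum OD set to 0. Area under the growth curve was normalised to the plate median of solvent-only wells, or to row and column medians on the industrial chemical plate. Each value is the median of three biological replicates, each grown on a separate day.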

[2] = test system: Bacteroides caccae
In short: as §1

[3] = test system: Bacteroides clarus
In short: as §1

[4] = test system: Bacteroides dorei
In short: as §1

[5] = test system: Bacteroides stercoris
In short: as §1

[6] = test system: Bacteroides thetaiotaomicron
In short: as §1

[7] = test system: Bacteroides uniformis
In short: as §1

[8] = test system: Bifidobacterium longum subsp. longum
In short: as §1

[9] = test system: Clostridium difficile
In short: as §1

[10] = test system: Collinsella aerofaciens
In short: as §1

[11] = test system: Coprococcus comes
In short: as §1

[12] = test system: Escherichia coli ED1a
In short: as §1

[13] = test system: Escherichia coli IAI1
In short: as §1

[14] = test system: Eubacterium rectale
In short: as §1

[15] = test system: Fusobacterium nucleatum subsp. animalis
In short: as §1

[16] = test system: Lactobacillus gasseri
In short: as §1

[17] = test system: Lactobacillus paracasei
In short: as §1

[18] = test system: Odoribacter splanchnicus
In short: as §1

[19] = test system: Parabacteroides distasonis
In short: as §1

[20] = test system: Parabacteroides merdae
In short: as §1

Row | Structure (SMILES) | growth AUC [1] | growth AUC [2] | growth AUC [3] | growth AUC [4] | growth AUC [5] | growth AUC [6] | growth AUC [7] | growth AUC [8] | growth AUC [9] | growth AUC [10] | growth AUC [11] | growth AUC [12] | growth AUC [13] | growth AUC [14] | growth AUC [15] | growth AUC [16] | growth AUC [17] | growth AUC [18] | growth AUC [19] | growth AUC [20]
1 | NC(=O)c1c(Cl)cccc1Cl | 0.966 | 0.94 | 1 | 1.01 | 1.06 | 0.998 | 0.978 | 1 | 0.98 | 0.974 | 0.984 | 1.01 | 0.983 | 1.09 | 1.1 | 0.917 | 1.03 | 1.07 | 0.99 | 0.996
2 | CN(C)C(=O)NC1CCCCCCC1 | 0.984 | 1.01 | 1.01 | 0.996 | 1.09 | 0.99 | 0.972 | 1.01 | 1.03 | 1.01 | 1.03 | 0.999 | 0.998 | 1.06 | 1.04 | 1.04 | 0.978 | 0.948 | 1.02 | 1.01
3 | CCOC(=O)C(C)Oc1ccc(Oc2cnc3cc(Cl)ccc3n2)cc1 (stereo not given) | 1.01 | 0.978 | 0.953 | 0.942 | 1.01 | 0.992 | 0.932 | 1.06 | 1.03 | 1.02 | 1.01 | 0.997 | 1.04 | 1.09 | 1.03 | 1.04 | 0.95 | 1.02 | 0.971 | 0.956
4 | CCc1nc2ncnn2c(N)c1CCCCCC(=O)O.Cl | 1.06 | 1.03 | 1.07 | 1.03 | 1.14 | 0.988 | 1.02 | 0.963 | 1.01 | 0.996 | 1.03 | 1.02 | 1.04 | 1.11 | 1.14 | 1.08 | 0.977 | 1.04 | 0.99 | 1.06
5 | CCOC(=O)C1=NOC(c2ccccc2)(c2ccccc2)C1 | 0.86 | 1.03 | 0.971 | 0.995 | 0.979 | 0.926 | 0.932 | 0.966 | 0.974 | 0.993 | 0.974 | 0.974 | 0.997 | 0.932 | 0.956 | 0.99 | 1.06 | 0.944 | 1.14 | 0.948
6 | COc1cc(OC)nc(NC(=O)NS(=O)(=O)Nc2ccccc2C(=O)N(C)C)n1 | 1.01 | 1 | 0.983 | 1.02 | 0.982 | 0.986 | 1.01 | 0.975 | 0.974 | 0.992 | 0.994 | 0.981 | 0.992 | 0.972 | 0.94 | 1.03 | 0.939 | 0.997 | 1.03 | 1.02
7 | Clc1ccc(Sc2cc(Cl)c(Cl)cc2Cl)cc1 | 1.05 | 0.943 | 0.993 | 1.04 | 0.985 | 0.98 | 0.984 | 0.986 | 1 | 0.936 | 0.964 | 0.972 | 0.984 | 0.943 | 1.04 | 0.86 | 1.05 | 1.1 | 1.01 | 0.976
8 | CCc1ccc(O)cc1 | 0.993 | 0.884 | 1.01 | 0.95 | 1.24 | 0.989 | 1.01 | 1.01 | 0.957 | 0.919 | 0.934 | 1.02 | 0.997 | 0.988 | 1.13 | 0.963 | 0.84 | 0.979 | 1.02 | 0.968
9 | CNC(=O)/C(=N/OC)c1ccccc1CO/N=C(C)/C(=N/OC)C(/C)=N/OC | 0.957 | 0.983 | 0.98 | 1 | 0.991 | 0.976 | 0.976 | 0.989 | 0.979 | 1.03 | 1.01 | 1.01 | 1.05 | 0.928 | 0.91 | 1.16 | 0.998 | 0.989 | 0.997 | 0.976
10 | O=C(Nc1ccc(F)cc1-c1ccc(Cl)c(Cl)c1)c1cn[nH]c1C(F)F | 1.02 | 0.865 | 0.724 (active) | 0.968 | 0.349 (active) | 0.635 (active) | 0.689 (active) | 0.952 | 0.971 | 1.01 | 0.916 | 0.974 | 0.945 | 0.82 | 0.983 | 0.814 | 0.953 | 0.553 (active) | 0.373 (active) | 0.779 (active)
11 | O=C(O)Cc1c[nH]c2ccccc12 | 0.904 | 0.973 | 0.976 | 1.03 | 1.02 | 0.98 | 1.01 | 1.01 | 1 | 0.984 | 1.03 | 1 | 1.02 | 1.02 | 1.02 | 1.22 | 1.06 | 0.983 | 1.02 | 1.02
12 | CCCCCCCCCC[N+](C)(C)Cc1ccccc1.[Cl-] | 0.987 | 0.962 | 0.987 | 0.979 | 1.21 | 0.996 | 0.896 | 0.866 | 0.921 | 0.848 | 0.9 | 1 | 0.969 | 0.91 | 1.02 | 0.712 | 1.06 | 0.926 | 0.847 | 0.91
13 | CCC([O-])=C1C(=O)CC(C(=O)[O-])CC1=O.[Ca+2] (stereo not given) | 0.965 | 1 | 0.998 | 0.996 | 1.1 | 0.958 | 1.01 | 1.03 | 1 | 0.995 | 0.957 | 1 | 0.972 | 1.13 | 1.11 | 1.06 | 0.91 | 0.976 | 0.993 | 0.996
14 | N#Cc1ccc(CC(=NNC(=O)Nc2ccc(OC(F)(F)F)cc2)c2cccc(C(F)(F)F)c2)cc1 (mixture of isomers) | 1 | 1.03 | 1.02 | 1.03 | 0.988 | 1.02 | 1.02 | 0.999 | 1.01 | 1.03 | 0.991 | 0.986 | 1.02 | 0.963 | 1.12 | 1.15 | 0.959 | 1.02 | 0.999 | 0.936
15 | CC(C)CNC(=O)N1CCNC1=O | 1.09 | 0.975 | 1.02 | 0.96 | 1.18 | 1.02 | 1.02 | 1.04 | 1.04 | 1.08 | 1.01 | 1.02 | 1.02 | 1.02 | 1.07 | 1.05 | 1.04 | 1.06 | 0.956 | 1.01
16 | COc1nc(N)nc(C(F)(F)F)n1 | 0.945 | 0.985 | 0.992 | 1.01 | 0.988 | 0.985 | 1.01 | 1.04 | 1.03 | 1.02 | 1.05 | 0.998 | 1 | 0.958 | 1.04 | 1.08 | 0.964 | 1.01 | 1.03 | 1.02
17 | CCNc1nc(Cl)nc(N(CC)CC)n1 | 1.06 | 0.995 | 1.01 | 0.986 | 1.01 | 0.977 | 0.951 | 1.02 | 1.02 | 1.03 | 1.02 | 1.02 | 0.971 | 1.04 | 1.11 | 0.925 | 0.997 | 1.04 | 1.07 | 1
18 | COc1cccc(N(C)C(=S)Oc2cccc(C(C)(C)C)c2)n1 | 0.871 | 0.93 | 0.921 | 1.06 | 0.839 | 1.01 | 1.01 | 0.895 | 1.09 | 0.97 | 0.954 | 0.997 | 0.982 | 0.896 | 0.971 | 1.06 | 0.707 | 1.11 | 0.951 | 0.933
19 | O=c1cc(Cl)[nH]nc1-c1ccccc1 | 0.833 | 1.01 | 0.967 | 1.05 | 0.777 | 1.02 | 1.01 | 0.954 | 1.07 | 0.983 | 0.973 | 0.956 | 0.954 | 0.939 | 0.995 | 0.992 | 0.748 | 1.02 | 1.02 | 0.982
20 | CNC(=O)/C(=N/OC)c1ccccc1COc1cc(C)ccc1C | 0.923 | 1 | 0.94 | 1.01 | 1.01 | 0.946 | 0.962 | 0.972 | 0.987 | 0.968 | 0.974 | 1.01 | 1 | 0.92 | 0.931 | 1.01 | 1.01 | 0.981 | 0.92 | 0.926
21 | COC(=O)c1csc(C)c1S(=O)(=O)NC(=O)n1nc(OC)n(C)c1=O | 1.17 | 0.981 | 1 | 0.967 | 1.02 | 0.993 | 0.955 | 1.04 | 0.931 | 0.956 | 1.01 | 1 | 0.971 | 1.11 | 0.942 | 0.805 | 0.993 | 0.982 | 0.801 | 0.99
22 | CCOC(=O)C1CC(=O)C(=C(O)C2CC2)C(=O)C1 (stereo not given) | 1.01 | 1.03 | 0.965 | 0.979 | 0.982 | 1 | 0.972 | 1.03 | 1.01 | 0.986 | 1.02 | 0.972 | 1.01 | 0.961 | 1.01 | 1.01 | 0.937 | 0.976 | 0.984 | 1.03
23 | Cc1[nH]oc(=O)c1N=Nc1ccccc1Cl | 0.935 | 0.996 | 0.95 | 0.951 | 0.828 | 1.01 | 1.02 | 1.04 | 0.964 | 0.961 | 1.01 | 0.989 | 0.962 | 1.03 | 0.839 | 0.931 | 0.955 | 1.06 | 0.987 | 0.949
